PINK1 expr mod: changes PINK1 expression; PINK1 immunofluorescence, high-content cytometry, 24 h; Potency, µM (series often up to 76.6 µM), inactives show top-dose activation (PINK1 increase), most hits filed as activators; 410,000 compounds, 0.2% hits; AID 624263; active = well fitted activation curve with a large enough effect; inconclusive = small, poorly fitted or top-dose-only effect; cell line not stated here; note: % of control where 0% means no effect; nearly all actives have a fitted effect of over 65% in size
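A stable cell line was treated with compounds at 5 concentrations for 24 hours, with CCCP as control. PINK1 levels and mitochondrial localization were measured by immunofluorescence with mitochondrial, cell and nuclear markers after fixation, read by laser-scanning cytometry.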
KB-V1 cytotox: KB-V1 MDR subline cytotoxicity; 400,000 compounds, 3.4% hits; KB-V1 MDR cells viability, CellTiter-Glo, 72 h; Potency, µM (series often up to 46.1 µM), most hits filed as cytotoxic; note: % is set by controls: 0 for no effect and ±100 for the full control effect; nearly all actives have a fitted effect of over 60% in size
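qHTS viability screen in drug-selected KB-V1 MDR cells: 72 h compound treatment at 37 degrees C, ATP luminescence end point.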
KB-3-1 tox: KB-3-1 parental cell cytotoxicity | KB-3-1 viability, CellTiter-Glo ATP luminescence, 72 h | Potency, µM (highest dose often 46.1 µM), most hits filed as cytotoxic | 400,000 compounds, 1.4% hits | AID 1347075; note: % is set by controls: 0 for no effect and ±100 for the full control effect; nearly all actives have a fitted effect of over 60% in size
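Luminescent ATP read-out (CellTiter-Glo) measures survival of drug-naive KB-3-1 cells after 72 h compound exposure at 37 °C. Titration series was screened from lowest to highest concentration, with DMSO vehicle plates as background controls.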
MCF10A rereplic: inducers of DNA re-replication in MCF 10A breast cells. MCF 10A DNA re-replication, Hoechst nuclear intensity, 48 h. Potency, µM (titrated, usually from 46.1 µM), inactives show at the highest dose activity, positive = re-replication, hits mostly activators. 350,000 compounds, 2.9% hits. AID 624296; note: % of control where 0% means no effect; nearly all actives have a fitted effect of over 50% in size
SW480 rereplic: induces DNA re-replication in SW480 colon adenocarcinoma cells. Potency, µM (series often up to 46.1 µM), inactives show top-dose re-replication activation, most hits filed as activators. SW480 DNA re-replication, Hoechst DNA content imaging, 48 h. 340,000 compounds, 1.8% hits; note: % of control where 0% means no effect; nearly all actives have a fitted effect of over 55% in size
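Per well, 250 cells were exposed to pinned compound for 48 hr. Nuclear DNA was visualised with Hoechst (40 min, 37 C) and total object intensity recorded by fluorescence scanning.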
Starred values were filed as active, the others as inactive; i = inactive; ? = inconclusive; . = no result given; [ ] = another dose, or the depositor's remark. Most compounds without a hit are left out; they make up all but 6.7% or so of the library. Unless noted, calls come from the whole dose curve; as a rule, active = well fitted curve in the direction sought with a large enough effect; inconclusive = small, poorly fitted or top-dose-only effect, or another doubt; inactive = no such curve, though single readings can be large; an effect the other way counts as inactive or inconclusive. Potency is the fitted concentration of half-maximal effect.

SMILES | PINK1 expr mod | KB-V1 cytotox | KB-3-1 tox | MCF10A rereplic | SW480 rereplic
CCc1ccccc1N(C(=O)c1snc(C(N)=O)c1N)C(C(=O)NCC1CCCO1)c1ccc(C)o1 (configuration not stated) | 0% | ? | i | -5% | 6%
Cc1c(O)ccc2c3c(c(=O)oc12)CCCC3 | -1% | 16µM* | ? | ? | -2%
COc1ccccc1Nc1nc(N)nc(-c2oc3ccccc3c2C)n1 | . | i | i | ? | 7.3µM*
CCCOc1ccc(-c2csc(N)n2)cc1[N+](=O)[O-] | 3% | i | i | -4% | 0%
CSCCC(NS(=O)(=O)c1ccc2ccccc2c1)C(=O)OCC(=O)c1ccc(C(C)C)cc1 (configuration not stated) | -1% | 18µM* | i | -2% | ?
O=C1CC(c2ccccc2F)c2cc3c(cc2N1)CCC3 (configuration not stated) | 17%[38.3 µM] | 13µM* | 8.2µM* | -2% | -6%
O=C(CSC1=NS(=O)(=O)c2ccccc2N1)NCc1ccc(F)cc1 | 0% | i | i | -2% | -6%
O=C(Nc1nc(-c2ccccn2)cs1)c1ccc(F)c(S(=O)(=O)N2CCOCC2)c1 | 2% | ? | ? | -3% | ?
C[C@@H]1CN([C@@H](C)CO)C(=O)c2cc(Br)cnc2O[C@H]1CN(C)Cc1cccnc1 | 2% | i | ? | . | .
COc1cc(-c2ccno2)ccc1S(=O)(=O)N1CCN(c2cccc(Cl)c2)CC1 | 0% | i | i | . | .
COC(=O)c1cc(=O)nc(NN=Cc2ccc(C)cc2)s1 | 1% | i | i | . | .
O=S(=O)(CC(CN1CCCC1)N1CCCC1)c1ccc2ccccc2c1 (configuration not stated) | -9%[38.3 µM] | ? | 12µM* | 12µM* | 10µM*
c1cncc(OC2CCN(Cc3ccc4c(c3)CN(Cc3ccc5c(c3)OCO5)CCO4)CC2)c1 | 0% | . | . | . | .
O=C(Nc1ccccc1Cl)C1CCCN(c2ncnc3c2nc2n3CCCCC2)C1 (configuration not stated) | 2% | 7.3µM* | i | ? | 9%
Cc1cccc2c(C(=O)N3CCN(c4ccccn4)CC3)cc(-c3cccc(Br)c3)nc12 | 2% | ? | ? | -6% | 16µM*
O=C(NCc1ccccc1Cl)c1cc2cccc3c2n1CCS3 | -1% | i | ? | . | .
CCOC(=O)N(O)c1ccc(C=Cc2ccccc2)cc1 | -6% | 21µM* | ? | ? | 12µM*
CCN(CC)c1ccc2cc(S(=O)(=O)c3ccc(C)cc3)c(=O)oc2c1 | 0% | i | i | 2.6µM* | 3.3µM*
COc1ccccc1-c1cn(-c2ccccc2)c(=S)[nH]1 | 1% | ? | ? | 3% | ?
Cn1cc(/C=N/n2cnc3sc4c(c3c2=O)CCCC4)c2ccccc21 | -1% | 21µM* | ? | ? | 18µM*
CN(C)CCNC(=O)C1CCN(c2ncnc3c2nc2n3CCCCC2)CC1 | 3% | . | . | . | .
COC(=O)N1CCC2(CC1)CN(c1ccccc1)C2 | 0% | . | . | . | .
CN(C)c1nc(Nc2ccc(F)cc2)nc(Oc2ccc(F)cc2)n1 | 0% | i | i | 1% | 4%
Cc1ccc(C(=O)CN2/C(=C(\O)c3ccccc3)C(=O)c3ccccc3S2(=O)=O)c(C)c1 | -1% | 2.3µM* | ? | ? | ?
CCCn1nnc(NC(=O)Cc2ccc(Cl)cc2)n1 | -4%[38.3 µM] | i | ? | 8.2µM* | -2%
Clc1ccc(-c2nc(NCCN3CCOCC3)c3ccccc3n2)cc1 | 0%[38.3 µM] | 4.1µM* | i | ? | ?
CC1(C(=O)NS(=O)(=O)c2cccc(Cl)c2)CCN1C(=O)CC1CC1 (configuration not stated) | 1% | i | i | . | .

Bioassay records (PubChem BioAssay)
